Screens: PubChem, National Center for Advancing Translational Sciences (NCATS)
The list is not random: actives were taken first. Their share in the collection is about 14%.
Giardia FBPA inh: inhibitors of Giardia lamblia fructose-1,6-bisphosphate aldolase. A8B2U2. purified Giardia FBPA. Potency, µM (doses to about 59.6 µM), for the others: at the top dose activity, negative = inhibition, usual class: inhibitors. 0.71% of 290,000 active. AID 2451; also: potency is read from the fitted curve at half-maximal effect; % is scaled to controls: 0 for no effect and ±100 for the full control effect; nearly all actives have a fitted effect of over 55% in size
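40 nM FBPA preincubated 10 min at RT with compound (up to 57.5 uM final), then substrate plus GAPDH/TPI/NAD/arsenate coupling and diaphorase/resazurin added. Fluorescence read after 20 min at RT, 525/598 nm.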
Shiga toxin inh: blocks Shiga toxin action in Vero cells | Vero cells, Shiga toxin protein synthesis inhibition reporter | inhibition, % at 38.7 µM | 9.2% of 290,000 active | AID 2315; in the data active = inhibition mostly above about 28%, no sharp cut-off; inactive = mostly below about 43%; also: 0% is about no effect
LmPK inhibitor: LmPK (Leishmania mexicana) enzyme inhibition. Q27686. purified LmPK, Kinase-Glo ATP luminescence, 1 h. Potency, µM (doses to about 57.5 µM), without a hit: top-dose activity change, negative = inhibition, hits mostly inhibitors. 0.37% of 290,000 active. AID 1721; also: potency is read from the fitted curve at half-maximal effect; % is scaled to controls: 0 for no effect and ±100 for the full control effect
Target sequence (Q27686 whole entry, looked up): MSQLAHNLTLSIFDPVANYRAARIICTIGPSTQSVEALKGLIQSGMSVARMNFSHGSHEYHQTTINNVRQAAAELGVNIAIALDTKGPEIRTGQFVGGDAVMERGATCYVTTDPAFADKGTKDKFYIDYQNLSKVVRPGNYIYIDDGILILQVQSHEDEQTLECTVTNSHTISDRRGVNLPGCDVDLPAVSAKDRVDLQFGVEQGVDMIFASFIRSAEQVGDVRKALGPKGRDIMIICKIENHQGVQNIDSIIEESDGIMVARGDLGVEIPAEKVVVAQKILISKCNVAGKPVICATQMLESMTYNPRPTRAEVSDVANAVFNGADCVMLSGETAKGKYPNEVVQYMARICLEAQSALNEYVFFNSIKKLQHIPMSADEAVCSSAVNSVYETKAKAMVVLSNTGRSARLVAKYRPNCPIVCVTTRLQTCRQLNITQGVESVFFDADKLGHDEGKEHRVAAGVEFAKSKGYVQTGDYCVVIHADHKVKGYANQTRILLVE
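0.1 nM LmPK, 0.5 mM PEP, 0.1 mM ADP; 50 mM imidazole pH 7.2, 7 mM MgCl2, 50 mM KCl; 1 h RT. Kinase-Glo luminescence readout, normalized to no-enzyme (full inhibition) and uninhibited wells.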
NS1 function inh: blocks influenza NS1 protein function. Potency, µM (top dose mostly 46.1 µM), for inactives: at the highest dose activity, positive = more growth. 0.4% of 270,000 active. AID 2326; calls by dose curve; also: potency is read from the fitted curve at half-maximal effect; actives are rising curves; nearly all actives have a fitted effect of over 50% in size
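Recovery from NS1-induced slow growth read by OD600 in budding yeast switched to galactose assay medium (pH 6.0, -URA) at 1:100 dilution. Compound 23 nl per well; the matching strain lacking NS1 serves as control.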
CHX counter: counter-screen for Shiga toxin inhibitors: cycloheximide protein synthesis inhibition; 12% of 300,000 active; cell reporter, cycloheximide protein synthesis inhibition counterscreen; max response, %; in the data active = max response mostly above about 13%, no sharp cut-off; inactive = mostly below about 14%; also: read at 38.3 µM for the half of the compounds with a filed dose; 0% is about no effect
Active calls of the source: *; ? = inconclusive; . = no result shown; [ ] = another dose, or the depositor's remark. Unless noted, calls follow the shape of the dose curve; as a rule, active = well fitted curve in the direction sought with a large enough effect; inconclusive = small, poorly fitted or top-dose-only effect, or another doubt; inactive = no such curve, though single readings can be large; an effect the other way counts as inactive or inconclusive.

SMILES	Giardia FBPA inh	Shiga toxin inh	LmPK inhibitor	NS1 function inh	CHX counter
CCc1ccc(NC(=O)Nc2cnccn2)cc1	8.3%	101.9*	-2.7%	-44.9%	46.8*
O=C(NCCOc1ccccc1Cl)C(=O)c1c[nH]c2ccccc12	-5.4%	33.9	11.2%	.	11.6
Cc1ccc2oc3nc(C)c(C(=O)O)cc3c(=O)c2c1	1.8%	34.6	15.8µM*	3.1%	41.2*
O=C1COc2ccc(S(=O)(=O)N3CCC(C(=O)NCc4ccc(F)cc4)CC3)cc2N1	.	20.8	-4.9%	-13.2%	-7.6
O=C(NCCOc1ccccc1)C(=O)c1c[nH]c2ccccc12	0.0%	43.6	-0.6%	-7.0%	20.4*
O=C(/C=C/c1cccs1)Nc1nncs1	5.0%	53.6*	-0.3%	-5.7%	33.5*
O=C(Nc1cccc(Cl)c1N1CCCC1)c1ccc(Br)o1	3.2%	1.7	3.6%	-9.2%	-1.3
Cc1[nH]c(C)c2c(=O)[nH]ncc12	-3.8%	-6.6	-0.2%	-5.0%	-1.6
CN(CC(=O)Nc1c(F)cccc1F)Cc1cccs1	-12.1%	35.3	-6.7%	10.3%	14.2*
COc1ccc(/C=C/c2nc(C#N)c(NCCN(C)C)o2)cc1OC	-2.1%	1.6	1.4%	-9.2%	1.9
COc1ccc(/C=C/C(=O)c2ccc3c(c2)OCO3)c(OC)c1	-3.6%	60.9*	?	-21.6%	58.9*
CCN(CC(=O)NC(C)(C)C)C(=O)C(c1ccccc1)c1ccccc1	8.5%	-1.5	3.8%	.	0.8
COc1ccc(-c2cc(=O)c3c(O)c(OC)c(OC)c(OC)c3o2)cc1	-4.5%	.	.	.	.
Cc1ccc(C(=O)Nc2ccc3c(c2)OCO3)o1	-22.7%	68.1*	17.8µM*	-0.8%	30.9*
Cc1cc(C(=O)COc2ccccc2C(N)=O)c(C)n1C	1.4%	27.6	0.8%	.	4.7
CCCCc1nc2c(c3c1CC(C)OC3)CN(CCOc1ccccc1)CC2 (centres undefined)	-5.1%[12.9 µM]	.	.	.	.
Cc1ccc2c(C)c(C(=O)NCCN3CCCC(O)C3)oc2c1C (centres undefined)	.	4.5	-1.0%	-5.9%	9.8
C/C=C1\COC(C(=O)NCCOCCO)(C(F)(F)F)C=C1C=C1CCCCC1 (centres undefined)	0.3%	34.2	.	.	18.2
CC(=O)Nc1ccc(NC(=O)C(C)OC(=O)CNS(=O)(=O)c2cccc(Cl)c2)cc1 (centres undefined)	2.5%	-11.4	8.9%	.	-3.6
O=C(CS(=O)(=O)c1ccccc1)Nc1ccc(Br)cn1	-1.7%	26.3*	-0.2%	-16.6%	19.4*
C/C(CC(=O)Nc1ccc(C)c(Cl)c1)=N\NC(=O)Cc1cccs1	-4.1%	25.8	4.8%	-39.7%	17.1*
O=C(Nc1ccc2c3c(cccc13)CC2)c1ccc(Br)o1	-0.8%	7.3	13.6%	5.0%	23.2
CCCc1ccc2oc(C(=O)N3CCC(N4CCCC(O)C4)CC3)c(C)c2c1 (centres undefined)	.	13.2	2.7%	-1.3%	13.0
COc1ccc2c(c1)Cc1cc(N=[N+]([O-])c3ccc4c(c3)Cc3cc(OC)ccc3-4)ccc1-2	.	.	.	0.5%	.
Cc1cccc(Cc2cnc(NC(=O)c3ccc(C)o3)s2)c1	-3.5%	71.0*	-3.3%	-77.8%	34.7*
SMILES	Giardia FBPA inh	Shiga toxin inh	LmPK inhibitor	NS1 function inh	CHX counter
CCCc1ccc2oc(C(=O)N3CCN(CCC(N)=O)CC3)c(C)c2c1	18.6%	13.8	2.1%	3.9%	8.4
COc1cccc(-c2ccc3ncnc(NCCN4CCOCC4)c3c2)c1	-1.3%	.	.	.	.
CNc1oc(/C=C/c2cccc(OC)c2)nc1C#N	-7.4%	99.0*	0.2%	-3.4%	34.8*
COCCCNC(=O)Nc1ccc(Br)cc1Cl	1.2%	49.1*	-1.0%	-2.9%	37.2*
C=C(C)Cn1cnc2c(oc3nc4c(cc32)CCCC4)c1=O	-1.3%	45.8*	-0.6%	-7.0%	33.1*
CCc1ccc(NC(=O)Nc2ccon2)cc1	-2.7%	61.6*	-2.6%	-22.4%	68.4*
CC(=O)c1cccc(OCc2cc(C(=O)N3C[C@H]4CC[C@H]3C4)no2)c1	.	82.0*	3.9%	-33.3%	50.3*
C(#CCN1CCCCC1)COCc1ccccc1	-8.3%	57.7	-1.7%	-0.8%	17.1*
CCN1c2ccccc2NC2N=C(OC)C(c3ccccc3)C21 (centres undefined)	?	5.4	-1.1%	-68.2%	18.1*
O=C(CCc1nc(-c2ccccc2F)no1)Nc1ccc(Oc2ccccc2)cc1	-6.9%	-4.8	5.0%	-24.2%	4.7
N/C(=N\OC(=O)N1CCOCC1)c1ccccc1	5.5%	31.5	-22.6%	12.8%	23.3*
COc1cccc(C(=O)N=c2sc3c(C)ccc(OC)c3n2C)c1	-0.2%	48.5*	-0.4%	10.4%	44.6*
C=C(C(C)=O)C(O)c1ccc2ccccc2c1 (centres undefined)	8.0%	.	.	.	.
Cc1ccccc1-c1cc2nc(-c3ccc([N+](=O)[O-])cc3)cc(=O)n2[nH]1	0.6%	-4.6	2.9%	4.5%	1.4
O=C1c2ccccc2-c2onc3c(Oc4ccccc4)cc(O)c1c23	-24.5%	26.7	-1.3%	8.5%	22.2*
Cc1ccc(-n2c(-c3cccc(C)c3)n[nH]c2=S)cc1	6.8%	-8.2	8.91µM*	2.5%	-1.5
COc1cc(-c2c(-c3ccc4c(c3)OCO4)noc2-c2ccsc2)ccc1F	-6.0%	17.6	-4.7%	-8.0%	14.6*
COC(=O)c1ccc(C(=O)N(Cc2ccccc2)c2ccccc2)cc1	7.6%	-7.0	-7.0%	-77.7%	-2.3
O=C(Nc1ncc(Cc2ccccc2)s1)C1=NCCN1	?	58.0*	2.4%	-5.3%	15.5
COCc1nc2oc3ccc(C)cc3c(=O)c2cc1C(=O)OC	2.0%	42.4	-13.0%	5.3%	23.1*
Cc1cc(C(=O)COc2ccccc2C(N)=O)c(C)n1C1CC1	-5.3%	106.5	2.6%	8.3%	40.0*
Cc1ccc(NC(=O)NCCCN2CCCC2=O)cc1	3.1%	30.3	7.1%	0.8%	14.4*
CC(=O)c1ccc(N(CC(=O)NC2CCCCC2)C(=O)CNC(=O)c2ccco2)cc1	.	-5.0	-3.1%	-2.0%	-6.4
O=C(CSc1ccccc1Cl)c1ccco1	-8.6%	48.6	-13.0%	-2.8%	25.7*
C=CCc1cccc(/C=N/NC(=O)c2ccc3nc[nH]c3c2)c1O	.	-2.1	10.4%	-13.2%	8.7
SMILES	Giardia FBPA inh	Shiga toxin inh	LmPK inhibitor	NS1 function inh	CHX counter
O=C(c1cc(COc2cccc(C(F)(F)F)c2)on1)N1C[C@H]2CC[C@H]1C2	.	80.2*	-4.3%	-77.2%	30.5*
CN1CC[C@@]2(CCCN(C(=O)c3cc(C(F)(F)F)cc(C(F)(F)F)c3)C2)C1	-8.5%	.	.	.	.
Cc1cc(C(=O)COc2ccccc2[N+](=O)[O-])c(C)n1C1CC1	-4.8%	64.9*	-13.9%	.	27.5*
COc1cccc(Cn2c(=O)cnc3cnc(N4CCN(C)CC4)nc32)c1	-3.7%	.	.	.	.
CN(C)S(=O)(=O)c1cccc(C(=O)NCCc2ccccc2)c1	1.3%	72.1*	-3.4%	-4.8%	48.3*
COC(=O)N1c2ccccc2C23[C@@H]4CN5CCC[C@]6(CCC12C(O)(C6)C4=O)[C@H]53	-26.8%	.	.	.	.
O=C(/C=N/O)NCCCCNC(=O)/C=N/O	-7.4%[12.9 µM]	.	.	.	.
COc1cc(C(=O)NCCSc2ccc(F)cc2)cc(OC)c1OC	0.8%	19.2	-0.1%	-2.8%	8.6
c1ccc(-c2onc(-c3ccco3)c2-c2ccc3[nH]ccc3c2)cc1	-15.7%	42.1*	0.2%	21.8%	34.5*
